Screens as filed in PubChem.
Mcl1 Noxa PPI = Mcl-1/Noxa binding inhibitors, primary screen, biochemical, TR-FRET, 1536-well; Induced myeloid leukemia cell differentiation protein Mcl-1 (Homo sapiens), Q07820; TR-FRET Mcl-1/Noxa peptide binding, 2 h; inhibition, % at 21.7 µM; hit rate 1.5% among 220,000; AID 1022, 2008;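 active = compounds that cut the protein-peptide binding signal by more than 50% relative to plate controls in a single-dose test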;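 also: His-tagged Mcl-1 with rhodamine Noxa BH3 peptide and terbium anti-His antibody; 0% = Mcl-1 plus Noxa peptide wells and 100% = peptide-only wells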
Target sequence (Q07820 whole entry, looked up): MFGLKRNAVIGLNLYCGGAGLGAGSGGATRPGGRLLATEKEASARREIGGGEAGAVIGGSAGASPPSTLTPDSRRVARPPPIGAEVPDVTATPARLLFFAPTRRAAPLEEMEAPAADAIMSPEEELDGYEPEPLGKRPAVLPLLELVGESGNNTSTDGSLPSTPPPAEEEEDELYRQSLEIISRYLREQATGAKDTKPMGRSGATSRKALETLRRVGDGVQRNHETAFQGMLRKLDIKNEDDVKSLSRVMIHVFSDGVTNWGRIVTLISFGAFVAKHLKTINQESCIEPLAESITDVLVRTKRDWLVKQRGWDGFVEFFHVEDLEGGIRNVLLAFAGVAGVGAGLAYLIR
Mcl1-Bid inh = Mcl-1/Bid binding inhibitors, primary screen, biochemical, TR-FRET, 1536-well | Induced myeloid leukemia cell differentiation protein Mcl-1 (Homo sapiens), Q07820 | TR-FRET Mcl-1/Bid-Dy647 peptide binding | inhibition, % at 21.7 µM | hit rate 0.97% among 220,000;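 active = compounds that cut the binding signal by more than half at the single screening dose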;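 also: His-tagged Mcl-1 with europium anti-His antibody binding Bid BH3 peptide; 0% = Mcl-1 plus peptide wells and 100% = peptide-only wells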
Bim-Mcl-1 = inhibitors of Bim peptide binding to Mcl-1, primary screen, biochemical, bead-based flow cytometry, multiplex. Induced myeloid leukemia cell differentiation protein Mcl-1 (Homo sapiens), Q07820. Bim peptide-Mcl-1 binding. inhibition, % at 10 µM. hit rate 0.1% among 190,000; in the data active = inhibition above about 40%;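 also: 0% = no compound tracer wells and 100% = peptide blocker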
14-3-3 Bad inh = inhibitors of 14-3-3 zeta/Bad binding, primary screen, biochemical, TR-FRET, bovine 14-3-3 zeta | inhibition, % at 21.7 µM | 14-3-3 protein zeta/delta (Bos taurus), P63103 | hit rate 0.71% among 220,000 | TR-FRET 14-3-3zeta/Dy647-pBad peptide displacement, 1 h;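 active = inhibition above about 70%, limit read from the data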;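 also: 0% = full 14-3-3 plus peptide FRET controls and 100% = background without 14-3-3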
Target sequence (P63103 whole entry, looked up): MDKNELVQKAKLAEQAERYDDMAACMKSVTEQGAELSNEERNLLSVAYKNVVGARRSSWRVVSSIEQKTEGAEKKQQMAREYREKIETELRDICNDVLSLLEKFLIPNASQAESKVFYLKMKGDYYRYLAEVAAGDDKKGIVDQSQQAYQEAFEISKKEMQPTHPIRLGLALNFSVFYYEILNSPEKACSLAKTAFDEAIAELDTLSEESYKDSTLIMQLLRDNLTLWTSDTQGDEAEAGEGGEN
eIF4E 4G PPI = eIF4E–eIF4G protein interaction inhibitors, primary screen, biochemical, uHTS, TR-FRET, eIF4GI fragment. inhibition, % at 21.7 µM. AID 782, 2007. hit rate 0.37% among 220,000. Eukaryotic translation initiation factor 4E (Mus musculus) + Eukaryotic translation …. TR-FRET eIF4E-eIF4GI(517-606) binding, 2 h;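 also: 0% = full FRET control wells and 100% = background wells lacking eIF4GI fragment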
NCF1 inh = p47phox/p22phox peptide binding inhibitors, primary screen, biochemical, uHTS, NADPH oxidase regulatory subunit. Neutrophil cytosol factor 1 (Homo sapiens), P14598. fluorescence polarization, 2 h. inhibition, % at 24.7 µM. hit rate 0.53% among 220,000;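 also: 0% = p47phox with labelled peptide and 100% = labelled peptide alone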
Starred values were filed as active, the others as inactive; ! = a repeat was not active; [ ] = another dose, or the depositor's remark. Hits are enriched below; roughly 3.3% of the tested compounds scored in any of these assays.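 The calls were made as follows, unless noted: active = inhibition above about 30% (limit read from the data); inactive = the rest.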

How did CCCCOc1ccc(C2NC(=O)NC(C)=C2C(C)=O)cc1OCC (centres undefined) do in these assays?
Mcl1 Noxa PPI: 2; Mcl1-Bid inh: -30; Bim-Mcl-1: 0; 14-3-3 Bad inh: -5; eIF4E 4G PPI: -1; NCF1 inh: -11

What do the screens show for `CCN(CC)C(=O)Cn1cnc2sc(C(=O)N3CCN(Cc4ccc5c(c4)OCO5)CC3)c(C)c2c1=O`?
Mcl1 Noxa PPI: 21; Mcl1-Bid inh: -2; Bim-Mcl-1: -1; 14-3-3 Bad inh: 48; eIF4E 4G PPI: 0; NCF1 inh: -8

Results for CC(NC(=O)c1ccco1)c1cccc2ccccc12 (centres undefined) ?
Mcl1 Noxa PPI: -3; Mcl1-Bid inh: -9; Bim-Mcl-1: -2; 14-3-3 Bad inh: -8; eIF4E 4G PPI: 1; NCF1 inh: -5

Results for O=c1cc(-c2ccc([N+](=O)[O-])cc2)c2ccc(O)cc2o1 ?
Mcl1 Noxa PPI: 31; Mcl1-Bid inh: -17; Bim-Mcl-1: -1; 14-3-3 Bad inh: 5; eIF4E 4G PPI: 1; NCF1 inh: -3

What do the screens show for `CC12CN3CC(C)(CN(C1)C3c1ccccc1)C2O` (centres undefined)?
Mcl1 Noxa PPI: 9; Mcl1-Bid inh: 3; Bim-Mcl-1: -2; 14-3-3 Bad inh: -5; eIF4E 4G PPI: 1; NCF1 inh: -5

What do the screens show for `O=c1c2c([N+](=O)[O-])cc([N+](=O)[O-])cc2sn1-c1ccc(Br)cc1`?
Mcl1 Noxa PPI: 91*; Mcl1-Bid inh: 31; Bim-Mcl-1: -16; 14-3-3 Bad inh: 51; eIF4E 4G PPI: 33*[fluorescence artefact?]; NCF1 inh: 74*

How did Cc1ccc(-n2c(SCc3ccc(C(=O)O)cc3)nnc2-c2ccncc2)cc1 do in these assays?
Mcl1 Noxa PPI: -7; Mcl1-Bid inh: -1; 14-3-3 Bad inh: 6; eIF4E 4G PPI: -3; NCF1 inh: 3

Results for CCOc1ccccc1OCCOCCN1CCN(Cc2ccccc2)CC1 ?
Mcl1 Noxa PPI: 17; Mcl1-Bid inh: 31; Bim-Mcl-1: 4; 14-3-3 Bad inh: 84*; eIF4E 4G PPI: 3; NCF1 inh: 40*

What do the screens show for `COc1ccc(NC(=O)CCN2CCN(S(=O)(=O)c3ccc(C(C)C)cc3)CC2)cc1`?
Mcl1 Noxa PPI: 1; Mcl1-Bid inh: -36; Bim-Mcl-1: 1; NCF1 inh: 3

What do the screens show for `CC(C)CN1CCC(C(=O)N2CCN(c3ccccc3F)CC2)CC1`?
Mcl1 Noxa PPI: 29; Mcl1-Bid inh: -5; Bim-Mcl-1: -5; 14-3-3 Bad inh: 38; eIF4E 4G PPI: 1; NCF1 inh: -9

Results for O=C(O)/C(=C\c1ccco1)NC(=O)c1cccc2ccccc12 ?
Mcl1 Noxa PPI: 27; Mcl1-Bid inh: -10; Bim-Mcl-1: 2; 14-3-3 Bad inh: 1; eIF4E 4G PPI: 0; NCF1 inh: 127*

How did O=C(CSc1ccccc1)Nc1ccc(C(=O)Nc2ccc(O)cc2)cc1 do in these assays?
Mcl1 Noxa PPI: 16; Mcl1-Bid inh: 9; Bim-Mcl-1: -3; 14-3-3 Bad inh: 2; eIF4E 4G PPI: 0; NCF1 inh: -21

What do the screens show for `COc1ccc2cc3cc(C(=O)Nc4ccc5c(c4)OCCO5)oc3nc2c1`?
Mcl1 Noxa PPI: 9; Mcl1-Bid inh: -27; Bim-Mcl-1: -4; 14-3-3 Bad inh: 65; eIF4E 4G PPI: 4; NCF1 inh: 32*

Results for Cc1ccc2cc(C)c3nnc(SCc4ccc(C(=O)O)cc4)n3c2c1C ?
Mcl1 Noxa PPI: -12; Mcl1-Bid inh: -60; 14-3-3 Bad inh: -5; eIF4E 4G PPI: 97*; NCF1 inh: -1

What do the screens show for `CCOC(=O)c1c(NC(=O)CSc2ncnc3ccccc23)sc(C)c1C`?
Mcl1 Noxa PPI: 20; Mcl1-Bid inh: 59*; Bim-Mcl-1: 0; 14-3-3 Bad inh: 17; eIF4E 4G PPI: 5; NCF1 inh: 17

How did CNS(=O)(=O)c1cccc(C(=O)OCC(=O)N2c3ccccc3CC2C)c1 (centres undefined) do in these assays?
Mcl1 Noxa PPI: 9; Mcl1-Bid inh: -4; Bim-Mcl-1: 0; 14-3-3 Bad inh: -4; eIF4E 4G PPI: 0; NCF1 inh: -8

Results for CCn1c(SCC(=O)Nc2cccc(C)n2)nc2c1c(=O)n(C)c(=O)n2C ?
Mcl1 Noxa PPI: 13; Mcl1-Bid inh: -29; Bim-Mcl-1: 8; 14-3-3 Bad inh: -3; eIF4E 4G PPI: 4; NCF1 inh: -1

What do the screens show for `COc1ccccc1NC(=O)CSCc1nc2ccccc2[nH]1`?
Mcl1 Noxa PPI: 13; Mcl1-Bid inh: 52*; Bim-Mcl-1: -4; 14-3-3 Bad inh: 4; eIF4E 4G PPI: -4; NCF1 inh: -1

What do the screens show for `CCc1nc(NC(C)C)c2oc3ccccc3c2n1`?
Mcl1 Noxa PPI: 11; Mcl1-Bid inh: 43; Bim-Mcl-1: -3; 14-3-3 Bad inh: 76*; eIF4E 4G PPI: 2; NCF1 inh: -10

Results for COc1ccc(-n2cc(-c3ccc(OC(F)F)cc3)[n+]3c2CCCCC3)cc1 ?
Mcl1 Noxa PPI: 9; Mcl1-Bid inh: 90*; Bim-Mcl-1: -1; 14-3-3 Bad inh: 12; eIF4E 4G PPI: 1; NCF1 inh: -7

Results for Cc1ccnc(NC(=O)CCC(=O)N(CC(=O)NC(C)(C)C)c2ccc(F)c(Cl)c2)c1 ?
Mcl1 Noxa PPI: 3; Mcl1-Bid inh: -15; Bim-Mcl-1: -2; 14-3-3 Bad inh: -1; eIF4E 4G PPI: 0; NCF1 inh: -17

How did Cc1nnc(NC(=O)CSc2ccc(-c3ccco3)nn2)s1 do in these assays?
Mcl1 Noxa PPI: 56*; Mcl1-Bid inh: -56; Bim-Mcl-1: 4; 14-3-3 Bad inh: 0; eIF4E 4G PPI: 13; NCF1 inh: -3

How did Cc1ccc(-n2c(N)c(C(N)=O)sc2=S)cc1 do in these assays?
Mcl1 Noxa PPI: 5; Mcl1-Bid inh: -18; Bim-Mcl-1: -5; 14-3-3 Bad inh: 30; eIF4E 4G PPI: 34*[fluorescence artefact?]; NCF1 inh: -4

How did COc1ccc(-c2noc(-c3cccs3)n2)cc1OC do in these assays?
Mcl1 Noxa PPI: 32; Mcl1-Bid inh: 58*; 14-3-3 Bad inh: 36; eIF4E 4G PPI: 3; NCF1 inh: -4

Results for Cc1cc(C)c[n+](-c2nc3ccccc3nc2C(=C=[N-])C#N)c1 ?
Mcl1 Noxa PPI: 23; Mcl1-Bid inh: -30; Bim-Mcl-1: 46*!; 14-3-3 Bad inh: -4; eIF4E 4G PPI: 0; NCF1 inh: -28

What do the screens show for `COc1cc(/C=C2/NC(=O)N(Cc3ccccc3F)C2=O)cc(OC)c1O`?
Mcl1 Noxa PPI: 57*; Mcl1-Bid inh: -46; Bim-Mcl-1: 51*; 14-3-3 Bad inh: -2; eIF4E 4G PPI: 4; NCF1 inh: -10
